# High-throughput results: PubChem, National Center for Advancing Translational Sciences (NCATS)
# Only some compounds are listed: those with a hit (about 7.9% of all), similar ones and a draw of the others.
# MCF10A rereplic = induces DNA re-replication in MCF 10a normal breast cells. MCF 10A DNA re-replication, Hoechst nuclear intensity, 48 h. Potency, µM (top dose mostly 46.1 µM), inactives show at the highest dose activity, positive = re-replication, most hits filed as activators. 350,000 compounds, 2.9% hits; note: % of control where 0% means no effect; nearly all actives have a fitted effect of over 50% in size
# HT1080NT lethal = kills 2HG-producing HT-1080-NT fibrosarcoma cells. HT-1080-NT fibrosarcoma viability, CellTiter-Glo ATP luminescence, 48 h. AID 686970. Potency, µM (top dose mostly 46.1 µM), without a hit: at the top dose activity, negative = less viability, actives largely listed as cytotoxic. 360,000 compounds, 1.6% hits;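 note: NT is the 2HG producing partner of a matched IDH1 knockdown line; 0% = DMSO-treated cells and -100% = media-only wells without cells; nearly all actives have a fitted effect of over 55% in size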
#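 Luminescent CellTiter-Glo readout after 48 hours of compound exposure at 37 degrees C defined viability of HT-1080-NT cells. Activity was normalized to DMSO wells and cell-free media wells; concentration-response curves were fitted and assigned curve classes.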
# HT1080 IDH1KD tx = toxicity to HT-1080 IDH1 knockdown cells (counter line); HT-1080 IDH1 knockdown viability, ATP luminescence, 48 h; Potency, µM (series often up to 46.1 µM), for the others: at the top dose activity, negative = toxicity, actives largely listed as cytotoxic; 360,000 compounds, 2% hits; AID 686971;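 note: 0% = DMSO wells and -100% = cell-free medium wells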
#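 Cytotoxicity counter-line: IDH1KD HT-1080, 48 h, CellTiter-Glo. Curves classed by r2, magnitude and activity.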
# KB-V1 MDR tox = KB-V1 MDR subline cytotoxicity. KB-V1 MDR cells viability, CellTiter-Glo, 72 h. Potency, µM (titrated, usually from 46.1 µM), actives largely listed as cytotoxic. 400,000 compounds, 3.4% hits; note: % is set by controls: 0 for no effect and ±100 for the full control effect; nearly all actives have a fitted effect of over 60% in size
#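 Luminescent ATP read-out (CellTiter-Glo, 10 min) measures survival of drug-selected KB-V1 MDR cells after 72 h, 37 degrees C compound exposure. Medium: phenol-red-free DMEM, 10% FBS. Values from fitted concentration-response curves.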
# SW480 rerep = DNA re-replication induction in SW480 cells; SW480 DNA re-replication, Hoechst DNA content imaging, 48 h; Potency, µM (top dose mostly 46.1 µM), for inactives: at the highest dose re-replication activation, most hits filed as activators; 340,000 compounds, 1.8% hits; note: % of control where 0% means no effect; nearly all actives have a fitted effect of over 55% in size
#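 Image-based read-out: total Hoechst fluorescence of nuclei (405 nm excitation, 500-530 nm emission), with hits raising the fraction of high-intensity nuclei. SW480 colon cells incubated 48 hr with compounds at 37 C.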
# KB-3-1 tox = KB-3-1 parental cell cytotoxicity | Potency, µM (top dose mostly 46.1 µM), actives largely listed as cytotoxic | 400,000 compounds, 1.4% hits | KB-3-1 viability, CellTiter-Glo ATP luminescence, 72 h | AID 1347075; note: % is set by controls: 0 for no effect and ±100 for the full control effect; nearly all actives have a fitted effect of over 60% in size
#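 Cytotoxicity in the drug-sensitive parental line KB-3-1 was scored as loss of CellTiter-Glo luminescence following 72 h incubation with compound. Values come from curve fitting of normalized concentration-response data.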
# Active calls of the source: *; i = inactive; ? = inconclusive; / = no result shown; ! = not active in a repeat; [ ] = another dose, or the depositor's remark. Calls come from the whole dose curve; as a rule, active = well fitted curve in the direction sought with a large enough effect; inconclusive = small, poorly fitted or top-dose-only effect, or another doubt; inactive = no such curve, though single readings can be large; an effect the other way counts as inactive or inconclusive. Potency is the fitted concentration of half-maximal effect.
SMILES,MCF10A rereplic,HT1080NT lethal,HT1080 IDH1KD tx,KB-V1 MDR tox,SW480 rerep,KB-3-1 tox
CC12CCC3C(CCC4(O)CC(O)CCC34C=O)C1(O)CCC2C1=CC(=O)OC1 (centres undefined),?,1.64µM*,1.46µM*,?,?,1.3µM*
Cc1ccc(C(=O)Nc2ccccc2)cc1S(=O)(=O)N1CCCC1,/,/,/,14.6µM*,/,?
CCOc1cc(-c2nc3c(C)cccn3c2NCC2CCCO2)ccc1O (centres undefined),0.0%,-4.9%,-5.2%,5.17µM*,-2.6%,i
C[C@]12CC[C@H]3C(=CCc4cc(O)ccc43)[C@@H]1CCC2=O,?,?,-21.1%,8.2µM*,-26.1%,?
CCNC(=O)C1OC(n2cnc3c(N)ncnc32)C(O)C1O (centres undefined),-3.0%,?,?,i,0.5%,i
Cc1nn(-c2ccccc2)c(Cl)c1/C=C(\CC(=O)O)c1nc2ccccc2s1,2.2%,-4.6%,-2.3%,i,-8.4%,i
NCCc1ccc(OCc2ccccc2)c(OCc2ccccc2)c1,?,-25.0%,?,23.1µM*,?,?
O=C1NC2C(=CC(O)C(O)C2O)c2cc3c(c(O)c21)OCO3 (centres undefined),?,0.731µM*,0.146µM*,?,?,0.103µM*
CCOC(=O)[C@]12Cc3c(cc(OC)c(OC)c3OC)[C@H]1N(C)C(=O)c1ccccc12,/,10.7%,1.1%,i,/,?
Cc1ccc(NP(=O)(Oc2ccccc2F)Oc2ccccc2F)cc1,18.4µM*,?,?,?,?,i
CC[C@H]1CN2CCc3cc(OC)c(OC)cc3[C@H]2C[C@@H]1C[C@@H]1NCCc2cc(OC)c(OC)cc21,33.5%,/,/,/,?,/
CC(C)C[C@H]1C(=O)N2CCCC2[C@]2(O)O[C@](NC(=O)[C@@H]3C=C4c5cccc6[nH]c(Br)c(c56)C[C@H]4N(C)C3)(C(C)C)C(=O)N12 (some centres undefined),14.4%,/,/,/,9.5%,/
COc1ccc(OC(=O)Nc2ccccc2)cc1,-3.6%,?,-0.9%,i,9.2%,i
c1cc2c(cc1CCNC1C3CC4CC(C3)CC1C4)OCO2 (centres undefined),9.1%,0.0%,1.2%,20.6µM*,-4.8%,i
O=C(Nc1ccc2oc(-c3ccccc3F)nc2c1)c1ccc2c(c1)OCCO2,?,12.6µM*,?,18.4µM*,8.7%,i
CCC(C)c1ccc(N2C(=O)NC(=O)/C(=C/c3cccn3CCOc3ccc(C)cc3)C2=O)cc1 (centres undefined),20.6µM*,?,-23.9%,i,17.0%,i
CC(C)n1c(=O)c(C=Nc2ccc(S(N)(=O)=O)cc2)c(O)n(Cc2ccco2)c1=O,11.8%,8.6%,0.0%,i,?,i
CCc1ccc(OCC(=O)N2CCN(CCc3ccncc3)CC2)cc1,/,/,/,i,/,i
O=C(CCl)c1ccc(O)c(O)c1,/,/,/,i,/,i
O=C(Nc1nccs1)c1c(O)c2c(n(Cc3ccco3)c1=O)CCCC2,9.7%,-5.9%,-0.8%,11.6µM*,-14.2%,?
O=C(Nc1ccc(Oc2ccc(Cl)cc2)c(Cl)c1)c1cc(I)cc(I)c1O,?,?,?,?,9.8%,?
CC(C(=O)c1c[nH]c2ccccc12)N1CCOCC1 (centres undefined),9.4%,-2.0%,-0.6%,i,?,i
ClCCN(CCCl)c1ccc(-n2cnc3c(Cl)ncnc32)cc1,2.91µM*,?,23.1µM*,i,8.2µM*,?
CCCCCC(=O)N[C@@H](c1ccccc1)[C@@H](O)C(=O)O[C@H]1C[C@@]2(O)[C@@H](OC(=O)c3ccccc3)C3[C@](C)(C(=O)[C@H](O)C(=C1C)C2(C)C)[C@@H](OC1OCC(O)C(O)C1O)C[C@H]1OC[C@@]31OC(C)=O (some centres undefined),?,2.59µM*,1.84µM*,i,3.66µM*,0.206µM*
COc1ccccc1-n1c(-c2ccccc2F)nc2ccccc2c1=O,10.7%,-9.8%,-14.0%,i,7.2%,i
SMILES,MCF10A rereplic,HT1080NT lethal,HT1080 IDH1KD tx,KB-V1 MDR tox,SW480 rerep,KB-3-1 tox
Cn1cnc([N+](=O)[O-])c1Sc1ccc([N+](=O)[O-])cc1,?,16.4µM*,20.6µM*,i,13.6%,i
COc1cc(OC)c(/C=C2\C(=O)Nc3ccccc32)c(OC)c1,5.17µM*,?,2.59µM*,8.2µM*,11.6µM*,4.11µM*
C[N+]1(C)CCCCC1COC(=O)C(O)(c1ccccc1)c1ccccc1 (centres undefined),0.0%,/,/,/,-12.3%,/
CC12CC[C@H]3[C@@H](CCC4(O)C[C@H](O)CCC34/C=N/NC(=O)c3ccccc3Cl)C1(O)CCC2C1=CC(=O)OC1 (some centres undefined),14.2%,3.5%,-1.8%,i,-6.0%,i
CC(=O)O[C@@]12CO[C@@H]1C[C@H](OC1OCC(O)C(O)C1O)[C@@]1(C)C(=O)[C@H](O)C3=C(C)[C@@H](OC(=O)[C@H](O)[C@@H](NC(=O)c4ccccc4)c4ccccc4)C[C@@](O)([C@@H](OC(=O)c4ccccc4)C12)C3(C)C (some centres undefined),0.581µM*,3.26µM*,5.8µM*,i,5.8µM*,1.03µM*
CC(=O)OC12COC1CC(O)C1(C)C(=O)C(O)C3=C(C)C(O)CC(O)(C(OC(=O)c4ccccc4)C21)C3(C)C (centres undefined),0.82µM*,?,?,i,8.2µM*,0.517µM*
O=Cc1ccco1,-0.6%,/,/,/,-1.4%,/
Nc1nc(F)nc2c1ncn2[C@@H]1O[C@H](CO)[C@@H](O)[C@H]1O,4.11µM*!,0.651µM*,0.231µM*,1.46µM*,?,1.16µM*
CCOC(=O)[C@]12Cc3cc(OC)ccc3[C@H]1N(C)C(=O)c1ccccc12,/,8.6%,13.8%,?,/,?
CCc1ccc(NP(=O)(Oc2ccccc2F)Oc2ccccc2F)cc1,22.2%,18.4µM*,23.1µM*,i,27.4%,i
